# Assay results reported in article PMC8384837, “Expanding the binding specificity for RNA recognition by a PUF domain”.
# Changes are numbered by the printed parent chain.
# What was measured:
# Experiment in all cases: yeast three-hybrid, YBZ-1, SC-Leu-His + 0.5 mM 3-AT, 4 days
# Conditions in all cases: tags: N-Gal4 AD-HA kept; label: inside an RPR1-promoter hybrid RNA with tandem MS2 sites; ssRNA
# [1] = target: T1, PUM1 PUF domain R6-MYV (Homo sapiens, UniProt Q14671 828-1176, N1043M;Q1047V)
# T1 sequence: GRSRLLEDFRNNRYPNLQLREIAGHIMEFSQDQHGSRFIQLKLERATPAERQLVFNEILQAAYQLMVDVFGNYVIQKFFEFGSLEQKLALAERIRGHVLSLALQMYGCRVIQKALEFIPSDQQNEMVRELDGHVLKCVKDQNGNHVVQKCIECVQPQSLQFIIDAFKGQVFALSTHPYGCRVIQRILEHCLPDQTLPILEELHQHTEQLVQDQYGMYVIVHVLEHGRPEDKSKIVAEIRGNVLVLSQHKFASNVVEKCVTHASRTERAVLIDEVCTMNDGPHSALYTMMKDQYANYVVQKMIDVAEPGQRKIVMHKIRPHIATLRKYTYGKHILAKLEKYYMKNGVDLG
# In short: (§1)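 Matching RNA elements and Pumilio-1 PUF domain libraries, randomized at the three base-contacting residues of every repeat, were co-expressed from a centromeric plasmid in strain YBZ-1 (LexA–MS2 coat fusion, HIS3 reporter). The repeat regions were PCR-amplified and Illumina-sequenced from cells grown four days on SC-Leu (input) or SC-Leu-His + 0.5 mM 3-AT (selection). The interaction score is the log change in variant frequency from input to selection. It is computed in log2, with a pseudocount of 1 for absent variants.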
# [2] = target: PUM1 PUF domain R3-IYR (Homo sapiens, UniProt Q14671 828-1176, C935I;R936Y;Q939R)
# In short: as §1
# [3] = target: PUM1 PUF domain R8-PWT (Homo sapiens, UniProt Q14671 828-1176, N1122P;Y1123W;Q1126T)
# In short: as §1
# [4] = target: PUM1 PUF domain R3-LFI (Homo sapiens, UniProt Q14671 828-1176, C935L;R936F;Q939I)
# In short: as §1
# [5] = target: T2, PUM1 PUF domain R6-YWR (Homo sapiens, UniProt Q14671 828-1176, N1043Y;Y1044W;Q1047R)
# T2 sequence: T1 sequence with M216Y, Y217W, V220R
# In short: as §1
# [6] = target: PUM1 PUF domain R3-IRG (Homo sapiens, UniProt Q14671 828-1176, C935I;Q939G)
# In short: as §1
# [7] = target: PUM1 PUF domain R1-RQS (Homo sapiens, UniProt Q14671 828-1176, S863R;R864Q;Q867S)
# In short: as §1
# [8] = target: PUM1 PUF domain R1-GKK (Homo sapiens, UniProt Q14671 828-1176, S863G;R864K;Q867K)
# In short: as §1
# [9] = target: PUM1 PUF domain R5-QMW (Homo sapiens, UniProt Q14671 828-1176, C1007Q;R1008M;Q1011W)
# In short: as §1
# PUM1 PUF domain R5-QMW, sequence (Q14671 828-1176 C1007Q/R1008M/Q1011W): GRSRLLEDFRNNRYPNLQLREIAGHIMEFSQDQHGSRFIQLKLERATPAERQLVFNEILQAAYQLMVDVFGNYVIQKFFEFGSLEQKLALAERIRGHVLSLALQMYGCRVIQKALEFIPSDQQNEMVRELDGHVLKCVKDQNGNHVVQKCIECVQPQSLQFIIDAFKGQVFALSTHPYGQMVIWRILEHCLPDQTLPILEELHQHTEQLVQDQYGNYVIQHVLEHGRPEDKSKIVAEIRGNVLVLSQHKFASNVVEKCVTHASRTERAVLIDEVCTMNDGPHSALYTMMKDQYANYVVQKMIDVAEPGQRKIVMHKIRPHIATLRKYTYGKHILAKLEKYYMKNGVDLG
# PUM1 PUF domain R1-RQS, sequence (Q14671 828-1176 S863R/R864Q/Q867S): as the sequence (Q14671 828-1176 C1007Q/R1008M/Q1011W) above, with S36R, R37Q, Q40S, Q180C, M181R, W184Q counted along it
sequence,measurement,setting,value
GGCUAGAACUAGUGGAUCCCCCGGCGCCCGGCGGCUCGAGCCCGGGUAAGUGUAAAUAGUCUGCAUGCCGCCGGGCGCCAUGCCUGCAGGUCGACUCUAGAAAACAUG,binding signal,[1],2.31 log2 enrichment (interaction score)
same,binding signal,[2],4.02 log2 enrichment (interaction score)
same,binding signal,[3],1.25 log2 enrichment (interaction score)
same,binding signal,[4],3.78 log2 enrichment (interaction score)
same,binding signal,[5],5.79 log2 enrichment (interaction score)
GGCUAGAACUAGUGGAUCCCCCGGCGCCCGGCGGCUCGAGCCCGGGUAAGUGUAAGUAGUCUGCAUGCCGCCGGGCGCCAUGCCUGCAGGUCGACUCUAGAAAACAUG,binding signal,[2],5.62 log2 enrichment (interaction score)
same,binding signal,[6],3.97 log2 enrichment (interaction score)
GGCUAGAACUAGUGGAUCCCCCGGCGCCCGGCGGCUCGAGCCCGGGUAAGCGUAAAUAGUCUGCAUGCCGCCGGGCGCCAUGCCUGCAGGUCGACUCUAGAAAACAUG,binding signal,[3],3.16 log2 enrichment (interaction score)
GGCUAGAACUAGUGGAUCCCCCGGCGCCCGGCGGCUCGAGCCCGGGUAAGUGUAAUUAGUCUGCAUGCCGCCGGGCGCCAUGCCUGCAGGUCGACUCUAGAAAACAUG,binding signal,[6],0.44 log2 enrichment (interaction score)
GGCUAGAACUAGUGGAUCCCCCGGCGCCCGGCGGCUCGAGCCCGGGUAAGUGUAAAUUGUCUGCAUGCCGCCGGGCGCCAUGCCUGCAGGUCGACUCUAGAAAACAUG,binding signal,[7],3.04 log2 enrichment (interaction score)
same,binding signal,[8],5.09 log2 enrichment (interaction score)
GGCUAGAACUAGUGGAUCCCCCGGCGCCCGGCGGCUCGAGCCCGGGUAAGUGAAAAUAGUCUGCAUGCCGCCGGGCGCCAUGCCUGCAGGUCGACUCUAGAAAACAUG,binding signal,[5],6.63 log2 enrichment (interaction score)
GGCUAGAACUAGUGGAUCCCCCGGCGCCCGGCGGCUCGAGCCCGGGUAAGUGUUAAUAGUCUGCAUGCCGCCGGGCGCCAUGCCUGCAGGUCGACUCUAGAAAACAUG,binding signal,[9],0.66 log2 enrichment (interaction score)
GGCUAGAACUAGUGGAUCCCCCGGCGCCCGGCGGCUCGAGCCCGGGUAAGUGUGAAUAGUCUGCAUGCCGCCGGGCGCCAUGCCUGCAGGUCGACUCUAGAAAACAUG,binding signal,[9],2.85 log2 enrichment (interaction score)
GGCUAGAACUAGUGGAUCCCCCGGCGCCCGGCGGCUCGAGCCCGGGUAAGUGUAAAUGGUCUGCAUGCCGCCGGGCGCCAUGCCUGCAGGUCGACUCUAGAAAACAUG,binding signal,[8],3.39 log2 enrichment (interaction score)
